Assay [1] concerns the target Cell division control protein 42 homolog (Homo sapiens) (UniProt P60953). The assay is described as follows: inhibition of fluorescent GTP binding to constitutively active Cdc42 – biochemical, multiplex bead flow cytometry, Bodipy-FL-GTP, dose response (AID 1333).
For assay [2] the target is unchanged. The assay is described as follows: inhibition of fluorescent GTP binding to wildtype Cdc42 – biochemical, multiplex bead flow cytometry, Bodipy-FL-GTP, dose response (AID 1334;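 active means fitted half-maximal concentration within the tested range, moderate curve steepness, significant signal drop, and little compound fluorescence or bead-linkage interference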). To be noted: bead-based flow cytometry, Bodipy-FL-GTP binding to GST-Cdc42; at 100 µM (top of the series) unless noted. Background: In flow cytometry, cells or beads pass a laser one at a time.

Assay [3] concerns the target GTPase HRas (Homo sapiens) (UniProt P01112). As to the kind of experiment: Ras wt fluorescent GTP loading blockade – biochemical, wildtype, multiplex bead flow cytometry, dose response (AID 1335;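 active means fitted half-maximal concentration within 10 nM to 100 µM, steepness 0.5 to 2, significant signal drop, low assay interference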). To be noted: bead-based flow cytometry, Bodipy-GTP binding to GST-Ras; at 100 µM (top of the series) unless noted.
Assay [4] has as its system Ras-related protein Rab-7a (dog), GTP binding. As to the kind of experiment: blockers of fluorescent GTP binding to Rab7 – biochemical, wildtype, multiplex bead flow cytometry, dose response (AID 1336; call rule not given here).
For assay [5], the target named is Ras-related C3 botulinum toxin substrate 1 (Homo sapiens) (UniProt P63000). The assay is described as follows: inhibition of wildtype Rac1 nucleotide loading – biochemical, multiplex bead flow cytometry, dose response (AID 1340;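 active means dose curve with midpoint inside tested range, moderate steepness, plateau gap beyond fit error, low compound glow and bead-link interference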). To be noted: GST-Rac1 beads, Bodipy-FL-GTP binding; at 100 µM (top of the series) unless noted.
In assay [6] the target is GTPase HRas (Homo sapiens) (UniProt P01112). As to the kind of experiment: blockade of GTP loading onto mutant Ras – biochemical, activated mutant, multiplex bead flow cytometry, dose response (AID 1341;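 active means dose-response curve with midpoint inside the tested range, moderate steepness, significant amplitude and little compound fluorescence or bead-attachment interference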;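 further: GST-tagged constitutively activated Ras mutant immobilized on beads and multiplexed with other GTPases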).
GTPase HRas (Homo sapiens), sequence (P01112 whole entry, looked up): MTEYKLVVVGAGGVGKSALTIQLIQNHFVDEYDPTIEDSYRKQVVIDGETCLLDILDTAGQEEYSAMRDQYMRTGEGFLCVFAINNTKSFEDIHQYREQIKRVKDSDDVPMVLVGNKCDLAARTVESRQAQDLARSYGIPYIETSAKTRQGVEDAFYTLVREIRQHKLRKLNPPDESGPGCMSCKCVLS

For part of these data: Measured potencies and affinities stand elsewhere. Calls of active or inactive are those of the source.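 How the source made its calls, unless noted: active means fitted half-maximal concentration within the tested dose range, moderate curve steepness, a statistically real signal drop, and little compound fluorescence or tag-binding interference; inactive means the rest.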

Cell division control protein 42 homolog (Homo sapiens), sequence (P60953 whole entry, looked up): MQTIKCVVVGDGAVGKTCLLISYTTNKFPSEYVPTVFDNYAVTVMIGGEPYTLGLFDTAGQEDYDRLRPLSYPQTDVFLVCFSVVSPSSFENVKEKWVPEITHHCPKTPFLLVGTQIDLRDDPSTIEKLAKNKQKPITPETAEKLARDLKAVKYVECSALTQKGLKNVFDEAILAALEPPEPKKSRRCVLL

For the compound `Cc1cc(C)nc(Nc2nc(=O)c3ccccc3s2)n1`, the outcome in assay [1], in assay [4] and in assay [6] was inactive. The fluorescence, percent of control (lower = inhibition) in assay [2] was determined as 50.5%. Further, the GTP binding, percent of control in assay [3] turned out to be 61.9%. Further, in assay [5], the GTP binding signal, raw median fluorescence (lower = inhibition) (MCF (arbitrary fluorescence units)) is 205.

As for `Cn1c(=O)cc(N2CCOCC2)[nH]c1=O`, the compound was classed as inactive in assay [1], in assay [4] and in assay [6]. For the same compound, the fluorescence, percent of control (lower = inhibition) in assay [2] came to 37.4%. The GTP binding, percent of control in assay [3] stood at 84.8%. Further, the GTP binding signal, raw median fluorescence (lower = inhibition) (MCF (arbitrary fluorescence units)) in assay [5] was 262.

For the compound `Cc1cccc(Cc2c(C)nc3nc(SCC(=O)O)nn3c2C)c1`, the compound was classed as inactive in assay [1], in assay [4] and in assay [6]. The fluorescence, percent of control (lower = inhibition) in assay [2] came to 30.6%. In assay [3], this compound showed a GTP binding, percent of control of 81.6%. For the same compound, in assay [5], the GTP binding signal, raw median fluorescence (lower = inhibition) (MCF (arbitrary fluorescence units)) was determined as 227.

As for `Cc1cc(OCCn2cc(C(=O)O)c3ccccc32)ccc1Cl`, the result in assay [1], in assay [4] and in assay [6] was inactive. The fluorescence, percent of control (lower = inhibition) in assay [2] was 58.3%. In assay [3], the GTP binding, percent of control was found to be 84.4%. In assay [5], the GTP binding signal, raw median fluorescence (lower = inhibition) (MCF (arbitrary fluorescence units)) is 28.3.

For `O=c1c2ccccc2nc2ccc(NCc3ccco3)nn12`, the compound was classed as inactive in assay [1], in assay [4] and in assay [6]. Further, the fluorescence, percent of control (lower = inhibition) in assay [2] came to 31.4%. Moreover, in assay [3], the GTP binding, percent of control is 71.8%. In addition, the GTP binding signal, raw median fluorescence (lower = inhibition) (MCF (arbitrary fluorescence units)) in assay [5] turned out to be 196.

For the compound `CCc1c(C)nc2c(C#N)c[nH]n2c1=O`, the call in assay [1], in assay [4] and in assay [6] was inactive. In assay [2], the fluorescence, percent of control (lower = inhibition) is 39%. In assay [3], this compound gave a GTP binding, percent of control of 54.3%. In addition, the GTP binding signal, raw median fluorescence (lower = inhibition) (MCF (arbitrary fluorescence units)) in assay [5] was 114.

Consider `Cn1c(SCC(=O)Nc2cccc(Br)c2)nnc1-c1cc2ccccc2o1`, for which the call in assay [1], in assay [4] and in assay [6] was inactive. In assay [2], the fluorescence, percent of control (lower = inhibition) is 101%. The GTP binding, percent of control in assay [3] came out at 189%. This compound also displayed a GTP binding signal, raw median fluorescence (lower = inhibition) (MCF (arbitrary fluorescence units)) in assay [5] of 180.

As for `O=C(O)c1cc(-c2ccc(/C=C3/SC(=S)N(Cc4ccccc4)C3=O)o2)ccc1Cl`, the call in assay [1], in assay [4] and in assay [6] was inactive. Besides, in assay [2], the fluorescence, percent of control (lower = inhibition) stood at 31.5%. This compound had a GTP binding, percent of control in assay [3] of 61.5%. This compound had a GTP binding signal, raw median fluorescence (lower = inhibition) (MCF (arbitrary fluorescence units)) in assay [5] of 154.

As to `O=C(Oc1cccc(O)c1)C1CCCCC1`, the compound was called inactive in assay [1], in assay [4] and in assay [6]. Moreover, the fluorescence, percent of control (lower = inhibition) in assay [2] was 36.8%. Besides, in assay [3], the GTP binding, percent of control amounted to 81.6%. The same compound displayed a GTP binding signal, raw median fluorescence (lower = inhibition) (MCF (arbitrary fluorescence units)) in assay [5] of 296.

Turning to `COc1ccccc1CNCc1ccc(C(=O)O)s1`, the result in assay [1], in assay [4] and in assay [6] was inactive. Moreover, in assay [2], the fluorescence, percent of control (lower = inhibition) was determined as 64.5%. In addition, the GTP binding, percent of control in assay [3] was 87.8%. This compound returned a GTP binding signal, raw median fluorescence (lower = inhibition) (MCF (arbitrary fluorescence units)) in assay [5] of 33.8.

As to `CC1(C)Cc2c(sc3c2C2=NCCN2C=N3)CS1`, the outcome in assay [1], in assay [4] and in assay [6] was inactive. Besides, in assay [2], the fluorescence, percent of control (lower = inhibition) worked out at 38.3%. The GTP binding, percent of control in assay [3] was found to be 86.3%. The same compound displayed a GTP binding signal, raw median fluorescence (lower = inhibition) (MCF (arbitrary fluorescence units)) in assay [5] of 280.

As to `CCOC(=O)Cn1nnnc1CN(Cc1cccs1)Cc1cc2cc(C)ccc2[nH]c1=O`, the call in assay [1], in assay [4] and in assay [6] was inactive. Also, the fluorescence, percent of control (lower = inhibition) in assay [2] turned out to be 98.4%. In assay [3], this compound registered a GTP binding, percent of control of 178%. This compound also displayed a GTP binding signal, raw median fluorescence (lower = inhibition) (MCF (arbitrary fluorescence units)) in assay [5] of 187.

Consider `Cc1nc2nc(SCC(=O)O)nn2c(C)c1Cc1ccccc1Cl`, for which the call in assay [1], in assay [4] and in assay [6] was inactive. For the same compound, the fluorescence, percent of control (lower = inhibition) in assay [2] worked out at 29.1%. In assay [3], this compound returned a GTP binding, percent of control of 84%. This compound yielded a GTP binding signal, raw median fluorescence (lower = inhibition) (MCF (arbitrary fluorescence units)) in assay [5] of 228.

Consider `CN(C)/C=C(\C#N)C(N)=C(C#N)C#N`, for which the result in assay [1], in assay [4] and in assay [6] was inactive. Also, the fluorescence, percent of control (lower = inhibition) in assay [2] turned out to be 38.1%. In addition, the GTP binding, percent of control in assay [3] amounted to 82.8%. Also, in assay [5], the GTP binding signal, raw median fluorescence (lower = inhibition) (MCF (arbitrary fluorescence units)) was 259.

`COc1cc2[nH]c(=S)nc(NCCc3ccc(C)cc3)c2cc1OC`: the compound was called inactive in assay [1], in assay [4] and in assay [6]. Further, the fluorescence, percent of control (lower = inhibition) in assay [2] was 26.6%. The compound further gave a GTP binding, percent of control in assay [3] of 59.9%. In addition, the GTP binding signal, raw median fluorescence (lower = inhibition) (MCF (arbitrary fluorescence units)) in assay [5] is 125.

The record behind these values is PubChem BioAssay.
